Screen size: about 190,000 compounds; about 1,300 (0.68%) were called active. Cut-off read from the data, not from the text of the source: active = inhibition above about 50%; inactive = the rest. Many of the other results were omitted from the sample, so actives are more common in it than they were.

Chain of Mannose-6-phosphate isomerase (Homo sapiens) (P34949 whole entry, looked up): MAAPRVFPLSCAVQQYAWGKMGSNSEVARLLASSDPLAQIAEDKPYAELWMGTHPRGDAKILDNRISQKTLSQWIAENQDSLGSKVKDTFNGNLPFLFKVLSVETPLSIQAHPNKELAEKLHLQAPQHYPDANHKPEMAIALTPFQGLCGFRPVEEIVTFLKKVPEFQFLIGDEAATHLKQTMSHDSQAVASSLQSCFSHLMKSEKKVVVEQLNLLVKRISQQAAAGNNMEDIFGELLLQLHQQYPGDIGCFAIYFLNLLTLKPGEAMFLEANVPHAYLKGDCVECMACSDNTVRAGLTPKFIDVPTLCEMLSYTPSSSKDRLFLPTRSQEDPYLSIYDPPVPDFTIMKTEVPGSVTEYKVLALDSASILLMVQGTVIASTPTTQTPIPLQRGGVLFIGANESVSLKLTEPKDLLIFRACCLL

This test addresses Mannose-6-phosphate isomerase (Homo sapiens) (UniProt P34949). Kind of test: human PMI inhibitors, high substrate, primary screen, biochemical, fluorescence intensity, high mannose 6-phosphate (AID 1220). Conditions: recombinant PMI enzyme, coupled fluorescence intensity; at 20 µM; active compounds read high.
Turning to `CCn1c(C)cc(C=C2C(=O)c3ccccc3C2=O)c1C`, the inhibition was 20.2% (inactive). `O=C(CSc1ncccn1)Nn1cnnc1`: the inhibition was -0.7% (inactive).

For `COc1cc(C2Nc3ccc4ncccc4c3C3=C2C(=O)CCC3)ccc1O` (stereo not drawn), the inhibition is 46.7% (inactive). Under `Cc1ccc(NC(=O)C(Nc2ccccc2)c2ccccc2)cc1` (stereo not drawn) stands 1.5% (inactive); under `Cc1ccc(NS(=O)(=O)c2ccc(Br)cc2)nc1`, 0.3% (inactive); under `Cc1ccc2nsnc2c1S(=O)(=O)Nc1cccc2nsnc12`, 50.1% (active). Regarding `COc1ccc(N2CCn3c2nc2c3c(=O)n(CCCc3ccccc3)c(=O)n2C)cc1`, the inhibition is -5.3% (inactive). As for `CC(C)(CO)Nc1ccc([N+](=O)[O-])cc1[N+](=O)[O-]`, the figure is 0.9% (inactive); as for `C=CCOc1c(Cl)cc(CNc2ccc(N(C)C)cc2)cc1OC`, 54% (active); as for `Nc1ccc(C2=Nc3cccc4cccc(c34)N2)cc1`, 23.6% (inactive).

For the compound `CC(C(=O)N1CCCc2c1c(=O)oc1ccc(O)cc21)N1CCc2ccccc2C1` (stereo not drawn), the inhibition is 69% (active). `O=C1C(c2ccncc2)=C(O)c2ccccc21`: the inhibition was -4.7% (inactive). Under `C/C(CCc1ccco1)=N\NC(=O)CNc1c(Br)cc(Br)cc1Br` stands -2.7% (inactive); under `COc1ccc(N=c2sc3ccccc3n2C)cc1`, 0.4% (inactive).

As to `O=C1CSC(c2cccc(Cl)c2Cl)N1c1ccccn1` (stereo not drawn), the inhibition was 12.3% (inactive). Under `C=CCn1c(O)c(CN2CCN(Cc3ccccc3)CC2)c(C)c(C#N)c1=O` stands 15.6% (inactive); under `Cc1ccc(NC(=S)Nc2cccc3cnccc23)c(C)c1`, 25.7% (inactive); under `c1ccc(CCNc2ncnc3ccccc23)cc1`, 6.3% (inactive). Under `CNC(=S)N1N=C(c2ccccc2)CC1c1ccccc1Cl` (stereo not drawn) stands 1% (inactive); under `COCCNC(=O)CN1CCN(Cc2cccc(Cl)c2)C1=O`, 10.3% (inactive); under `COCCNC(=O)C(C(=O)c1ccc(F)cc1)n1cc(C)ccc1=O` (stereo not drawn), 19.5% (inactive). Consider `Cc1ncc(S(=O)(=O)c2ccccc2)c(-c2ccccc2)n1`, for which the inhibition is -4.6% (inactive).

For `CCN(CC)C(=O)N1c2ccccc2CC(N(CC)CC)c2ccccc21` (stereo not drawn), the inhibition was -19.4% (inactive). As for `O=C(Nc1cccn2ncnc12)C(F)(F)F`, the figure is -1.2% (inactive); as for `CCCOc1ccc(C(=O)c2nc3c(n2O)CCCC3)cc1`, -4.1% (inactive). Consider `COc1cc(/C=C(/C#N)c2nc3ccccc3[nH]2)ccc1Oc1ncccc1[N+](=O)[O-]`, for which the inhibition is 11.5% (inactive). Under `Cc1ccc2cn[nH]c2c1[N+](=O)[O-]` stands 6.8% (inactive). Under `Oc1ccc(Br)cc1C=Nc1ccc2[nH]ncc2c1` stands 55.4% (active); under `CCS(=O)(=O)c1ccc(-c2csc(-c3ccccc3Cl)n2)c(Cl)c1Cl`, 5.5% (inactive). Under `Cc1c(N=CC=Nc2c(C)n(C)n(-c3ccccc3)c2=O)c(=O)n(-c2ccccc2)n1C` stands -5.1% (inactive); under `O=C1CSc2ccc(C(=O)NCCC3=CCCCC3)cc2N1`, -5.5% (inactive); under `Cc1cc(/C=C(\C#N)C(=O)NC2CCCCCC2)c(C)[nH]1`, 1.5% (inactive).

For `Cc1nn(Cc2ccccc2)c(C)c1NC(=O)CCCn1nc(C)c([N+](=O)[O-])c1C`, the inhibition was -2.1% (inactive). Regarding `COc1ccc(/C=C(/NC(=O)c2ccccc2)C(=O)N/N=C/c2ccc3c(c2)OCO3)cc1OC`, the inhibition was -10.4% (inactive). In the case of `CC(=O)N1C(=O)C2(C(C#N)=C(N)Oc3cc(C)oc(=O)c32)c2ccccc21` (stereo not drawn), the inhibition was 11% (inactive). As for `CN(N)c1ccc2c(C(F)(F)F)cc(C(F)(F)F)nc2n1`, the figure is -11.3% (inactive); as for `O=C(COC(=O)COc1ccccc1[N+](=O)[O-])NC1CCCC1`, -5.1% (inactive). Under `Cc1cccc(N)c1-c1c(C)cccc1N` stands 5.8% (inactive); under `COc1ccccc1NC(c1cccnc1)c1ccc2cccnc2c1O` (stereo not drawn), 51.7% (active); under `Cc1c(NC(=O)CN2CCN(c3ccc(O)cc3)CC2)c(=O)n(-c2ccccc2)n1C`, 53% (active).

`O=C1CC(c2ccccc2)n2nc(NC(=O)c3cccnc3)nc2N1` (stereo not drawn): the inhibition was -4.6% (inactive). For `CC1(C)Oc2cc(N)c([N+](=O)[O-])cc2O1`, the inhibition was 28.1% (inactive). As for `CCOc1cc(NC(=S)NCC2CCCO2)c(OCC)cc1NC(=O)C1CC1` (stereo not drawn), the figure is 5.5% (inactive); as for `NC(=O)NNC(=S)Nc1cccc2ccccc12`, 27.8% (inactive).

Turning to `CCOCCCNS(=O)(=O)c1ccc(NC(=O)C2CC(=O)N(c3ccc(C)cc3)C2)cc1` (stereo not drawn), the inhibition is 6% (inactive).

`Cc1ccc(Nc2ncnc3sc(C)c(C)c23)cc1`: the inhibition was 12.1% (inactive). As for `O=[N+]([O-])c1cc2oc3c(c2c(C=NCc2ccncc2)c1O)CCCC3`, the figure is 52.5% (active); as for `N#CC1=C(N)N(c2ccccc2)C2=C(C(=O)CCC2)C1c1ccccc1` (stereo not drawn), 51.2% (active); as for `C=CCNC(=S)Nc1cccc2[nH]ncc12`, 52.5% (active). On to `Nc1cc(Cl)ccc1Oc1ccccc1`, for which the inhibition was -2.5% (inactive). For `N#C/C(=C\c1ccc(-c2ccccc2[N+](=O)[O-])o1)C(=O)Nc1nc(-c2cccs2)cs1`, the inhibition was 53.1% (active).

Regarding `C[C@]12CC[C@@H]3c4cc(O)c(O)cc4CC[C@H]3[C@@H]1CC[C@@H]2O`, the inhibition is 27.9% (inactive). Under `CCOC(=O)C1=C(C)NC(C)=C(C(=O)OCC)C1C(=O)OCC(N)=O` stands -7.6% (inactive); under `CCCC1C2CN(C(C)C)CC=C2C(C#N)=C(N)C1(C#N)C#N` (stereo not drawn), 60.7% (active). As for `CCCC(=O)NC(c1ccccc1OC)c1ccc2cccnc2c1O` (stereo not drawn), the figure is 39.5% (inactive); as for `CNc1nc(-c2ccccc2)cc(C)c1S(C)(=O)=O`, 56% (active). Under `O=C(Cn1nc(C(F)(F)F)c2c1CCC2)N1CCN(c2ccccc2)CC1` stands 9.9% (inactive); under `CC(=O)c1cc2c(C)c(C(=O)c3ccccc3)oc2cc1O`, 8.2% (inactive); under `CCC(=O)N1CCc2cc(S(=O)(=O)NC(Cc3ccccc3)C(=O)NC3CCCCC3)ccc21` (stereo not drawn), -11.2% (inactive). Consider `CN(C)S(=O)(=O)c1ccc(NC(=S)NC(=O)Cc2ccccc2)cc1`, for which the inhibition was -3.1% (inactive). As to `O=C(Cc1ccc(Cl)c(Cl)c1)Nc1cccc2ncccc12`, the inhibition is 8.6% (inactive). In the case of `COc1ccc(-c2nn3c(-c4ccc(F)cc4)nnc3s2)cc1`, the inhibition is -6.8% (inactive). Under `O=C1OC(Nc2ccc(Br)cc2F)c2ccccc21` (stereo not drawn) stands -12.4% (inactive); under `CC(C)CC[n+]1ccn(C2=C([O-])c3ccccc3C(=O)/C2=N\S(=O)(=O)c2ccccc2)c1`, 47% (inactive).

`N#C/C=C\Oc1ccc(Cl)cc1N`: the inhibition was 57.9% (active). Under `O=[N+]([O-])c1ccc2c(c1Nc1ccccc1)=NC1(CCCCC1)N=2` stands 58.9% (active).

On to `Cc1nn(-c2ccccn2)c2c1C(=O)C(Br)CC2` (stereo not drawn), for which the inhibition is 72.9% (active).

Turning to `COc1cc2c(cc1OC)CN(C(=O)CSc1nnc(C)s1)CC2`, the inhibition is -13.4% (inactive).

The term inhibition denotes the relative decrease from the control value, in per cent.

Source of the values: PubChem BioAssay AID1220 (Sanford-Burnham Center for Chemical Genomics, 2008).
